# Assays:
# Test in all cases: PBM binding z-score (relative to random genomic background probes); higher = stronger binding; sequences stand for … in GC…GCGATTGACAGCGTAGAATGAAGG
# [1] = test system: FXR:RXRa (NR concentration 270 nM, RXRa partner concentration 90 nM)
# Summary of the method: (§1)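 Each nuclear receptor dimer, without ligand, was incubated for 1 h on custom Agilent 4×180K protein-binding microarrays. Binding was detected with antibodies against each partner (one per run), and scanned fluorescence was regression-normalized. The binding z-scores are referenced to random human genomic background probes.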
# [2] = test system: LXRa:RXRa (NR concentration 270 nM, RXRa partner concentration 90 nM)
# Summary of the method: as §1
# [3] = test system: LXRa homodimer (NR concentration 270 nM)
# Summary of the method: as §1
# [4] = test system: LXRb:RXRa (NR concentration 270 nM, RXRa partner concentration 90 nM)
# Summary of the method: as §1
# [5] = test system: LXRb homodimer (NR concentration 270 nM)
# Summary of the method: as §1
# [6] = test system: PPARa:RXRa (NR concentration 270 nM, RXRa partner concentration 90 nM)
# Summary of the method: as §1
# [7] = test system: PPARg:RXRa (NR concentration 180 nM, RXRa partner concentration 90 nM)
# Summary of the method: as §1
# [8] = test system: PPARg:RXRa 270nM:90nM, anti-RXR (NR concentration 270 nM, RXRa partner concentration 90 nM)
# Summary of the method: as §1
# [9] = test system: PPARg:RXRa 30nM:10nM, anti-RXR (NR concentration 30 nM, RXRa partner concentration 10 nM)
# Summary of the method: as §1
# [10] = test system: PPARg:RXRa 90nM:30nM, anti-RXR (NR concentration 90 nM, RXRa partner concentration 30 nM)
# Summary of the method: as §1
Sequence,PBM binding z-score [1],PBM binding z-score [2],PBM binding z-score [3],PBM binding z-score [4],PBM binding z-score [5],PBM binding z-score [6],PBM binding z-score [7],PBM binding z-score [8],PBM binding z-score [9],PBM binding z-score [10]
CCAACTAGGTCAAGGTCAAAGTCGGTTTGTGCCA,6.64,5.56,4.61,4.73,1.43,6.14,9.18,7.58,5.13,7.56
CAGGCTAGGTCAGGGCCAGTATAGGAGGAACGTT,1.56,0.779,-0.274,0.278,-0.895,2.06,1.39,1.07,-0.194,0.297
ATCTCTAGGCAACAAGTTCAGTGAAAGAGAGGAC,0.0391,0.175,-0.0655,0.139,0.432,0.498,0.668,1.15,0.633,1.09
ACAGACAGGTGAGTGACGGTAACTCAGCTGGACG,-0.187,-0.0958,-0.572,-0.393,-0.746,-0.129,0.633,0.0382,-0.358,-0.388
ATCTCTACGTAACCAAGTTCAGTGAATGCCGAAC,0.0268,0.0264,0.728,0.389,1.1,0.166,0.223,0.137,0.163,0.36
ATCGAAAGGTCGACGAGGTGAGTCTACACCGTTT,4.73,3.39,-0.244,2.47,0.381,4.55,2.93,3.2,0.846,1.9
TAGGCTAGGTCATTCAGGGGCCAGTATAGAAAGC,5.03,3.64,0.726,2.79,1.32,3.63,2.37,2.47,0.608,1.64
GCGACTGGGGCATCAGGAGGTTACCATAACTTAA,0.0636,0.325,0.0698,0.842,-1.05,1.7,1.35,1.26,0.00065,0.599
ACAGACAGGTCATGAAGGTAACTCAGGCTATCAT,5.65,4.39,0.927,3.31,0.862,4.77,3.76,3.6,1.23,2.19
TGAATGAGGTTAAAGATCAAGGAACGTGGCGTCG,3.35,2.61,-0.438,1.96,0.0283,4.79,6.53,6.53,5.25,6.93
TCATATTGGTAAAAGGTGAAAGTCGGTGTGGTAA,1.65,1.92,0.474,2.06,0.291,3.73,3.98,5.67,5.38,6.18
GGAACGAGGGCAAAGTTTATAGCATCTGTCGACG,1.77,1.29,0.174,1.19,-0.358,4.45,7.54,7.55,7,7.92
TCTAATAGTTGAAGGGCAACCGACGAGTCCGTTT,0.931,0.943,0.0231,0.595,-0.0774,1.14,0.216,2.02,3.45,2.9
TCTTGTAGATCACTAGAGGTTAAGAAAGTGCGCT,0.684,5.11,1.63,2.67,0.128,1.88,-0.00284,1.73,2.56,2.22
ATCTCTAGGTAAAGCTAGTTCAGTGAATGCAAAT,0.153,1.45,-0.0105,0.175,0.196,0.456,-0.125,0.354,0.0636,0.224
GCTGCTAGGTCAGGTAGGTCAGCTAACGGGTACG,2.1,1.72,0.0186,1.43,-0.161,2.41,1.45,2.19,-0.0602,1
TTTTGTAGATCAATAGAGGTTAAGAAAGTGCGCT,0.883,3.94,1.12,1.9,0.26,2.02,0.38,1.37,1.13,1.41
AATACAGGTTCACTAGGCCAGAGTAGGTACGAAT,1.7,2.58,0.711,1.5,0.333,3.19,3.24,2.98,0.739,1.97
CACACTAGGTCACGAAAGGTCAAAGTCGAATGAC,7.55,8.25,9.12,7.76,3.53,6.67,9.73,8.2,6.53,8.24

Sequence,PBM binding z-score [1],PBM binding z-score [2],PBM binding z-score [3],PBM binding z-score [4],PBM binding z-score [5],PBM binding z-score [6],PBM binding z-score [7],PBM binding z-score [8],PBM binding z-score [9],PBM binding z-score [10]
TCAGACAGGTGCAGGTAACTCAGGTACGCAGTCG,0.317,0.617,-0.304,0.192,-0.936,0.506,0.493,1.31,2.88,2.35
TCTTGTAGATCAATAGAGTTTAAGAAAGTGCGCT,0.426,0.959,0.0611,0.0999,-0.184,0.514,-0.0887,1,2.5,1.99
CGTCCAAGGTCAAAGGGCAGTGAAGAGATGACGG,7.23,5.66,1,4.32,0.742,6.15,7.62,7.16,5.08,7.03
ACTAGCTGGTCAGCTGAGGTCACACACAATTCGG,3.62,3.57,2.15,3.21,-0.0797,3.58,1.76,2.01,0.341,0.958
CCAGACAGGTGAGAGGGTAACTCAGCCTCGATTA,0.0104,0.0679,-0.0244,0.043,-0.609,1.65,1.99,2.94,0.655,2.18
TTACCAAGGTGAAAGGTCGATGATGCACGCCTTG,3.03,2.42,-0.187,2.14,-0.613,4.95,8.4,7.54,6.44,7.87
TCTTGTAGATCAACAGGAGGTTAAGACAGATCGA,0.088,1.15,-0.145,0.737,-0.342,1.3,0.205,1.36,2.4,2.07
CCTACTGTGCCATCAGGTCATTGATATCAACGTT,2.23,2.1,2.57,2.75,1.14,2.82,2.29,3.15,1.39,2.7
CCTGCTAGATCATGGTCAGCTAATCTACAGTATG,-0.747,-0.678,-0.68,-0.476,-0.922,-0.672,0.0409,-0.513,-0.306,-0.269
CCTTACGGGTCACGAGGTTATAACACGACGAGCG,6.57,4.63,0.527,4.2,-0.0357,6.03,7.47,6.56,3.19,5.53
TCTTGTCGATCAACAGGAGGTTAAGAAAGATCGA,0.21,0.937,0.145,0.977,-0.356,1.11,-0.231,0.969,1.86,1.64
TAGCCTAGGTCATTGGTCCAGTATAGTACGCATC,3.97,3.31,1.33,2.7,0.535,3.56,2.48,2.55,0.941,2.27
TGACTGAGGTTATAAGATCAGGGAACGTTGCAAA,1.3,1.14,-0.497,1.08,-0.238,2.27,0.706,0.976,0.531,0.783
TAGCCTAGGTTATTCAGGGGCCAGTATAGAAAGC,0.502,1.27,-0.0903,1.24,0.216,0.523,0.241,-0.0507,-0.33,0.0793
CCTACTGGGCCATTCAGAGGTCATTCATCATATG,2.68,4.55,6.9,4.38,0.909,3.72,2.08,3.3,0.754,2.26
GGAAAGAGGGCAAAGTTGATAGCATCTGTCGACG,2.04,1.94,0.254,1.64,0.832,4.24,6.06,6.9,5.92,7.29
ATACCAAGGTGATCATGAGGTCGTTGATACTAAC,1.75,1.61,0.874,1.38,-0.0501,1.89,0.785,0.728,0.266,0.604
GATACAGGGTCAGCTAGAGCCCAGAGTATGGAAA,4.49,2.36,-0.499,2.18,-0.471,4.59,3.94,3.29,0.917,2.03
CAGCCTAGGTCAGGGCCAGTATGGGAGGAACGTT,1.41,0.705,-0.724,0.176,-1.05,2.06,0.648,0.825,-0.673,0.0186
